According to PubChem BioAssay (Tox21):
Where “and” joins values, the source holds several entries; their conditions need not be identical. Equal values may be shown once. Records with an inconclusive call do not appear. Calls of active or inactive are those of the source. Calls come from the whole dose curve; as a rule, active = well fitted activation curve with a large enough effect in the repeat runs; inconclusive = weak or mixed curves; inactive = flat fitted curve, though single readings scatter.

Experiment: A CellTox Green Cytotoxicity Assay to monitor cytotoxicity in HepG2 cells - 32 hour (AID 1224883); note: nearly all actives have a fitted effect of over 50% in size
Settings: CellTox Green fluorescence; series mostly up to 76.8 µM; cytotoxicity increase: at the top concentration
How it was run: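 Continuous culture of HepG2 cells with a membrane-impermeant DNA dye; rising fluorescence marks dead cells. Compound exposure lasted up to 40 h at 37 C, with reads every 8 h from 0 h.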
% is set by controls: 0 for no effect and ±100 for the full control effect; potency is the fitted concentration of half-maximal effect.

Compound | Potency | cytotoxicity increase
CCN(CC)C(=S)[S-].CCN(CC)C(=S)[S-].[Zn+2] | 9.69 µM (active) | 
N#CC(Cl)Cl |  | 11.6% (inactive)
CN(C)C(=S)[S-].CN(C)C(=S)[S-].[Cu+2] | 2.99 µM (active) | 
c1cc[c]([Sb]([c]2ccccc2)[c]2ccccc2)cc1 |  | 0.335% (inactive)
Clc1ccc(COC(Cn2ccnc2)c2ccc(Cl)cc2Cl)cc1 (stereo unspecified) | 45.7 µM (active) and 54.7 µM (active) and 15.1 µM (active) | 
Cc1cc(C)c(C2=C(OC(=O)CC(C)(C)C)C3(CCCC3)OC2=O)c(C)c1 |  | -12.9% (inactive)
CC(=O)[O-].CC(=O)[O-].[Hg+2] | 1.74 µM (active) | 
NC(=O)CCl |  | -0.462% (inactive)
CCC(C)c1cc(C(C)(C)C)cc(-n2nc3ccccc3n2)c1O (stereo unspecified) |  | 3.02% [at 35.3 µM] (inactive)
CCOc1cc(C(C)(C)C)ccc1C1COC(c2c(F)cccc2F)=N1 (stereo unspecified) |  | 2.51% [at 35.3 µM] (inactive)
NC(=O)c1ccc(N)nc1 |  | -0.0517% (inactive)
Cc1cc(SCc2sc(-c3ccc(C(F)(F)F)c(F)c3)nc2C)ccc1OCC(=O)O |  | 11.3% (inactive)
COc1ccc(OC)c(CC(C)N)c1 (stereo unspecified) |  | -2.32% (inactive)
Cc1cc(C(F)(C(F)(F)F)C(F)(F)F)ccc1NC(=O)c1cccc(I)c1C(=O)NC(C)(C)CS(C)(=O)=O |  | -8.7% [at 35.3 µM] (inactive)
[Cd+2].[Cl-].[Cl-] | 22.1 µM (active) and 24.5 µM (active) | 
CCOP(=S)(OCC)SCCS(=O)(=O)CC |  | 15.4% (inactive)
CC(C)(COCC1CO1)COCC1CO1 (stereo unspecified) |  | -15.8% (inactive)
C=COCCCl |  | -8.91% (inactive)
Cc1ccc(C(=O)Cl)cc1 |  | 0.87% (inactive)

Compound | Potency | cytotoxicity increase
CCCCCCCCCBr |  | -2.22% (inactive)
CC(=O)Nc1ccc2c(c1)Cc1ccccc1-2 |  | -3.89% (inactive)
CC(C)N1C(=O)N(c2ccccc2)CSC1=NC(C)(C)C |  | 7.24% (inactive)
C=CC(=O)OCC(COC(=O)C=C)(COC(=O)C=C)COC(=O)C=C | 38.9 µM (active) | 
[CH3][Hg][Cl] | 12.3 µM (active) | 
Nc1ccc([N+](=O)[O-])cc1Cl |  | 4.4% (inactive)
O=C(CCl)C(Cl)Cl | 55.5 µM (active) | 
CCCCN(CCCC)C(=S)[S-].CCCCN(CCCC)C(=S)[S-].[Zn+2] | 21.9 µM (active) | 
CCOCCOC(C)=O |  | -3.41% (inactive)
[Cl][Sn]([c]1ccccc1)([c]1ccccc1)[c]1ccccc1 | 2.61 µM (active) | 
CCCCCCCCCCCCCCCC[N+](C)(C)C | 21.1 µM (active) and 19 µM (active) | 
N#CSCSC#N | 39.8 µM (active) and 17.2 µM (active) | 
C[C@]12Cc3nonc3C[C@@H]1CC[C@@H]1[C@@H]2CC[C@@]2(C)[C@H]1CC[C@]2(C)O |  | 0.322% [at 35.3 µM] (inactive)
ClC(Cl)=C(Cl)Cl |  | 4% (inactive)
C[As+](C)(C)CC(=O)[O-] |  | -0.28% (inactive)
COP(N)(=S)OC |  | 7.08% (inactive)
ClC1=C(Cl)[C@]2(Cl)[C@@H]3[C@@H](Cl)[C@@H](Cl)C[C@@H]3[C@@]1(Cl)C2(Cl)Cl |  | -14.2% (inactive)
FC(Cl)(Cl)Cl |  | -0.344% (inactive)
Cl/C=C\CCl |  | -3.65% (inactive)

Experiment: A CellTox Green Cytotoxicity Assay to monitor cytotoxicity in HEK293 cells - 8 hour (AID 1224884); note: nearly all actives have a fitted effect of over 35% in size
Settings: CellTox Green fluorescence; series mostly up to 76.8 µM; cytotoxicity increase: at the top concentration
How it was run: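 Each value comes from one timepoint of a single continuous run in which HEK293 cells with CellTox Green were exposed to compound for up to 40 h at 37 C, dye fluorescence rising with cell death.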

Compound | cytotoxicity increase | Potency
CCN(CC)C(=S)[S-].CCN(CC)C(=S)[S-].[Zn+2] | 13.5% (inactive) | 
N#CC(Cl)Cl | -12% (inactive) | 
CN(C)C(=S)[S-].CN(C)C(=S)[S-].[Cu+2] | -12.4% [at 15.8 µM] (inactive) | 
c1cc[c]([Sb]([c]2ccccc2)[c]2ccccc2)cc1 | 12.3% (inactive) | 
Clc1ccc(COC(Cn2ccnc2)c2ccc(Cl)cc2Cl)cc1 (stereo unspecified) | -1.37% [at 35.3 µM] (inactive) | 
Cc1cc(C)c(C2=C(OC(=O)CC(C)(C)C)C3(CCCC3)OC2=O)c(C)c1 | 1.61% (inactive) | 
CC(=O)[O-].CC(=O)[O-].[Hg+2] |  | 43.6 µM (active)
NC(=O)CCl | -3.03% (inactive) | 
CCC(C)c1cc(C(C)(C)C)cc(-n2nc3ccccc3n2)c1O (stereo unspecified) | 8.84% [at 35.3 µM] (inactive) | 
CCOc1cc(C(C)(C)C)ccc1C1COC(c2c(F)cccc2F)=N1 (stereo unspecified) | 24.8% [at 35.3 µM] (inactive) | 
NC(=O)c1ccc(N)nc1 | -7.63% (inactive) | 
Cc1cc(SCc2sc(-c3ccc(C(F)(F)F)c(F)c3)nc2C)ccc1OCC(=O)O | 0.0093% (inactive) | 
COc1ccc(OC)c(CC(C)N)c1 (stereo unspecified) | 0.282% (inactive) | 
Cc1cc(C(F)(C(F)(F)F)C(F)(F)F)ccc1NC(=O)c1cccc(I)c1C(=O)NC(C)(C)CS(C)(=O)=O | -11.1% [at 35.3 µM] (inactive) | 
[Cd+2].[Cl-].[Cl-] |  | inactive
CCOP(=S)(OCC)SCCS(=O)(=O)CC | -10.7% (inactive) | 
CC(C)(COCC1CO1)COCC1CO1 (stereo unspecified) | -3.15% (inactive) | 
C=COCCCl | 0.837% (inactive) | 
Cc1ccc(C(=O)Cl)cc1 | 14.3% (inactive) | 

Compound | cytotoxicity increase | Potency
CCCCCCCCCBr | -0.702% (inactive) | 
CC(=O)Nc1ccc2c(c1)Cc1ccccc1-2 | -2.18% (inactive) | 
CC(C)N1C(=O)N(c2ccccc2)CSC1=NC(C)(C)C | 14.5% (inactive) | 
C=CC(=O)OCC(COC(=O)C=C)(COC(=O)C=C)COC(=O)C=C | -1.28% (inactive) | 
[CH3][Hg][Cl] | 10.1% (inactive) | 
Nc1ccc([N+](=O)[O-])cc1Cl | 5.33% (inactive) | 
O=C(CCl)C(Cl)Cl | -18.2% (inactive) | 
CCCCN(CCCC)C(=S)[S-].CCCCN(CCCC)C(=S)[S-].[Zn+2] | 12.9% (inactive) | 
CCOCCOC(C)=O | -0.565% (inactive) | 
[Cl][Sn]([c]1ccccc1)([c]1ccccc1)[c]1ccccc1 |  | 2.33 µM (active)
CCCCCCCCCCCCCCCC[N+](C)(C)C |  | 21.1 µM (active) and 49 µM (active)
N#CSCSC#N |  | inactive
C[C@]12Cc3nonc3C[C@@H]1CC[C@@H]1[C@@H]2CC[C@@]2(C)[C@H]1CC[C@]2(C)O | 18.9% [at 35.3 µM] (inactive) | 
ClC(Cl)=C(Cl)Cl | 1.76% (inactive) | 
C[As+](C)(C)CC(=O)[O-] | -0.0061% (inactive) | 
COP(N)(=S)OC | -7.35% (inactive) | 
ClC1=C(Cl)[C@]2(Cl)[C@@H]3[C@@H](Cl)[C@@H](Cl)C[C@@H]3[C@@]1(Cl)C2(Cl)Cl | 7.23% (inactive) | 
FC(Cl)(Cl)Cl | -4.07% (inactive) | 
Cl/C=C\CCl | 26.4% (inactive) | 
